From PubChem BioAssay
G9a block: qHTS Assay for Inhibitors of Histone Lysine Methyltransferase G9a | Histone-lysine N-methyltransferase EHMT2 (Homo sapiens), Q96KQ7 | G9a H3K9 monomethylation, AlphaScreen, 2 h | Potency, µM (series often up to 102 µM), inactives show top-dose activity, negative = inhibition, actives largely listed as inhibitors | actives 8.8% (n = 350,000) | AID 504332, 2011; note: % is set by controls: 0 for no effect and ±100 for the full control effect; nearly all actives have a fitted effect of over 75% in size
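G9a (20 nM) preincubated 15 min RT with compounds, then 500 nM biotinylated H3K9 peptide and 20 uM SAM added; 2 h RT reaction. Monomethyl-H3K9 product detected by AlphaScreen with anti-H3K9me1 antibody, streptavidin donor and anti-rabbit IgG acceptor beads.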
BAZ2B inh: qHTS Assay for Inhibitors of BAZ2B | Bromodomain adjacent to zinc finger domain protein 2B (Homo sapiens), Q9UIF8 | AlphaScreen BAZ2B-H3K14Ac peptide displacement | Potency, µM (doses to about 114 µM), for inactives: at the highest dose activity change, negative = inhibition, actives largely listed as inhibitors | actives 4.4% (n = 360,000); note: % is set by controls: 0 for no effect and ±100 for the full control effect; nearly all actives have a fitted effect of over 60% in size
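In this displacement format the biotinylated H3(5-23) peptide acetylated at Lys14 serves as ligand at 50 nM, with BAZ2B at 50 nM in PBS pH 7.4 containing 0.01% Tween-20. Donor and acceptor beads are 10 ug/mL final.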
HP1b binding inh: HTS for Inhibitors of HP1-beta Chromodomain Interactions with Methylated Histone Tails; AlphaScreen HP1-beta / biotin-H3K9me3 peptide binding; actives 0.56% (n = 390,000); Chromobox protein homolog 1 (Homo sapiens), P83916; Potency, µM (highest dose often 114 µM), for the others: at the highest dose activity change, negative = inhibition, actives largely listed as inhibitors; note: nearly all actives have a fitted effect of over 70% in size
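HP1-beta protein (50 nM final) preincubated 30 min at room temperature with biotinylated H3(1-18)K9me3 peptide (50 nM) in PBS pH 7.4, 0.01% Tween-20, then compound added for 30 min. AlphaScreen streptavidin donor/nickel chelate acceptor beads (10 ug/mL final), 30 min dark, luminescence read.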
JMJD2A Tudor inh: qHTS Assay for Inhibitors of JMJD2A-Tudor Domain; AlphaScreen JMJD2A-Tudor / H3K4me3 peptide binding; Potency, µM (titrated, usually from 114 µM), inactives show top-dose activity change, negative = inhibition, actives largely listed as inhibitors; actives 4.4% (n = 390,000); AID 504339, 2011; note: % is set by controls: 0 for no effect and ±100 for the full control effect; nearly all actives have a fitted effect of over 50% in size
Target sequence (O75164 whole entry, looked up, the tested form may be a part): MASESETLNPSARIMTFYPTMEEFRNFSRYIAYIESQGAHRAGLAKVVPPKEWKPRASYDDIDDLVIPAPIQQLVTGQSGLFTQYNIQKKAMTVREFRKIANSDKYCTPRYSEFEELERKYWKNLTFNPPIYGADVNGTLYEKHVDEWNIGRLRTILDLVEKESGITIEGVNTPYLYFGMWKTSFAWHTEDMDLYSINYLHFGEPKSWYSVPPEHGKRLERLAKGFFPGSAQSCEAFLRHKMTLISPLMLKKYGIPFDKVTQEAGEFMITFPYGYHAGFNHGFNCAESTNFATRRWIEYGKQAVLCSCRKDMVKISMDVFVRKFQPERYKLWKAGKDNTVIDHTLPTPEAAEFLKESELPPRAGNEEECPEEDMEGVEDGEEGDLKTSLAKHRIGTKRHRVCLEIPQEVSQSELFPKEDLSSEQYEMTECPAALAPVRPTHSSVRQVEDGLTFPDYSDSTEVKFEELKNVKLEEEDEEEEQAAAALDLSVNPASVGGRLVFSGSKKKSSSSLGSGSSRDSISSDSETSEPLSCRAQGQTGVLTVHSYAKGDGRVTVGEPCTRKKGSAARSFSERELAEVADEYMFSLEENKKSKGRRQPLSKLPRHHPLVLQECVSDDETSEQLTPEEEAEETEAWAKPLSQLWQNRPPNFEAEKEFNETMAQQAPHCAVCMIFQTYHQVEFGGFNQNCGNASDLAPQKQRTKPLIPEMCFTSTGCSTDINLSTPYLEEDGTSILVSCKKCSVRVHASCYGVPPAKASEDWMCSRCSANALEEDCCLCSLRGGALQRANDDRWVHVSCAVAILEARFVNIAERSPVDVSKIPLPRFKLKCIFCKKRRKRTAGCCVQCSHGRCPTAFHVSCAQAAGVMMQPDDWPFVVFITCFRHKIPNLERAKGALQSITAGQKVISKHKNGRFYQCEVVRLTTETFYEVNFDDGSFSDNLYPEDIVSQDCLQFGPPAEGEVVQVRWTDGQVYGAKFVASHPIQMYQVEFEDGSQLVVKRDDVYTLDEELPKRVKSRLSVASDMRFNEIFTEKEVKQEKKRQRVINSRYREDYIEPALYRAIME
L3MBTL1 inh: qHTS Assay for the Inhibitors of L3MBTL1; AlphaScreen L3MBTL1–H3K9me1 peptide binding; Potency, µM (series often up to 57.1 µM), inactives show at the top dose activity, negative = inhibition, actives largely listed as inhibitors; actives 0.66% (n = 230,000); note: % is set by controls: 0 for no effect and ±100 for the full control effect; nearly all actives have a fitted effect of over 60% in size
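AlphaScreen proximity signal between nickel-chelate acceptor and streptavidin donor beads (final 10 ug/mL) reports binding of 50 nM L3MBTL1 to 75 nM biotin-H3 K9me1 peptide; complex incubated with compounds 30 min at room temperature; cefsulodin titration as control.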
The depositor's hits bear a star; ? = inconclusive; · = no result given; ! = not active in a repeat; [ ] = remark or other dose. A selection: hits, their analogues and other compounds. The true share with any hit is near 11%. Calls come from the whole dose curve; as a rule, active = well fitted inhibition curve with a large enough effect; inconclusive = small, poorly fitted or top-dose-only effect; inactive = no such curve, though single readings can be large or run the other way. Potency is the fitted concentration of half-maximal effect.

SMILES	G9a block	BAZ2B inh	HP1b binding inh	JMJD2A Tudor inh	L3MBTL1 inh
CCOC(=O)c1ccccc1NC(=O)Cn1c(=O)n(CCCC(=O)NCc2ccc3c(c2)OCO3)c(=O)c2ccccc21	-20.8%[59 µM]	4.8%	54.0%	-8.9%	·
Cc1nc2ccc(N=NN(C)C)cc2[nH]1	·	-21.3%	15.8µM*	-22.8%	4.1%
COc1ccccc1NC(=O)c1cnc(SCC(=O)N2CCCc3ccccc32)n(C)c1=O	-5.1%[59 µM]	2.6%	-1.9%	-15.9%	·
CCN(CC)S(=O)(=O)c1cccc(-c2n[nH]c(=S)n2/N=C/c2ccc(OC(F)F)cc2)c1	1.78µM*	?	?	?	-17.7%
CCCc1cc(=O)[nH]c(SCC(=O)CSc2nc(CCC)cc(=O)[nH]2)n1	56.2µM*	-1.7%	44.1%	5.2%	5.6%
c1ccc(-c2cn(-c3ccccc3)c3ncnc(NCCCN4CCOCC4)c23)cc1	?	?	-13.7%	?	·
Cc1ccn(CCC(=O)O)n1	·	2.5%	33.5%	-12.0%	11.0%
O=C(c1ccc2c(=O)n(CC3CCCO3)c(=S)[nH]c2c1)N1CCN(c2ccccc2)CC1 (stereo not given)	-2.7%	3.7%	21.8%	-22.7%	-4.2%
O=[N+]([O-])c1cccc(CN2CCN(c3ncccn3)CC2)c1	11.2µM*	?	?	2.24µM*	-7.0%
Cc1nc2ccccc2n1CCc1nc2c3ccccc3nc(SCc3ccccc3F)n2n1	0.8%[59 µM]	0.5%	8.2%	-15.3%	·
O=C(CN1CCCc2ccccc21)N/N=C/c1ccc(O)cc1O	79.4µM*	-27.4%	-10.6%	?	-14.6%
Cc1oc(-c2cccc3ccccc23)nc1CN1CCN(c2ncnc3ccccc23)CC1	44.7µM*	?	?	?	-13.4%
O=C(c1cc(N2C(=O)C3C4CCC(C4)C3C2=O)ccc1Cl)N1CCN(c2ccc(F)cc2)CC1 (stereo not given)	?	-11.8%	0.0%	-26.9%	3.9%
COC(=O)c1ccc(-c2nc(O)c(C)s2)cc1	7.08µM*	?	?	-28.7%	7.6%
Cc1ccc(Nc2nc(C(=O)NCCCN3CCOCC3)cs2)cc1	89.1µM*	9.3%	12.2%	?	-10.3%
CCN(CC)S(=O)(=O)c1ccc(N/N=C(\C)c2ccncc2)c([N+](=O)[O-])c1	15.0%	2.4%	-29.9%	-15.8%	·
CCC(C(=O)NC(N)=O)c1ccccc1 (stereo not given)	-11.0%[12.7 µM]	·	·	·	·
CN1CCc2c(sc(NC(=O)C3CCCN3S(=O)(=O)c3ccc(Cl)s3)c2C(N)=O)C1 (stereo not given)	44.7µM*	-2.6%	17.1%	-11.1%	-11.4%
CCN(CC)CC(=O)Nc1cccc2c1C(=O)c1ccccc1C2=O	?	-26.9%	-2.9%	-19.9%	·
CCc1nn(CC(=O)Nc2ccc(NC(C)=O)cc2)c(=O)c2cc3sccc3n12	-32.6%[59 µM]	-8.4%	20.4%	-14.5%	·
COc1ccc(OC)c(/C=N/NC(=O)c2cc[n+](CC(=O)c3ccccc3)cc2)c1	79.4µM*	-10.0%	31.0%	-24.3%	·
COc1ccc(NC(=O)CCC(=O)N/N=C/c2ccncc2)cc1	22.4µM*	-4.5%	52.8%	7.4%	9.5%
C(=N\N(c1ccccc1)c1ccccc1)/c1ccc(N2CCOCC2)s1	12.6µM*	?	?	?	-20.0%
CCN=c1scc(-c2ccco2)n1/N=C/c1ccc(O)cc1	35.5µM*	50.1µM*	?	56.2µM*	·
